“And” between values parts separate entries of the source, which are not always exact repeats. Identical values can stand only once. Records with an inconclusive call do not appear. The source made the active and inactive calls. Calls come from the whole dose curve; as a rule, active = well fitted cell-killing curve with a large enough effect in the repeat runs; inconclusive = weak or mixed curves, or effect the other way; inactive = flat fitted curve, though single readings scatter.
% is set by controls: 0 for no effect and ±100 for the full control effect; potency is the fitted concentration of half-maximal effect.

The nature of the assay: qHTS assay to identify small molecule agonists of the estrogen receptor beta (ER-beta) signaling pathway - cell viability counter screen (AID 1259380). Note: nearly all actives have a fitted effect of over 30% in size. The settings on record: ER-beta-bla HEK293T viability, CellTiter-Glo luminescence, 16 h; series mostly up to 92.4 µM; activity change, negative = cytotoxicity: at the top concentration. The text has this:
National Center for Advancing Translational Sciences [NCATS]
NIH Chemical Genomics Center [NCGC]
U.S. Environmental Protection Agency [EPA]
National Institutes of Environmental Health Sciences [NIEHS]
National Toxicology Program [NTP]
U.S. Food and Drug Administration [FDA]
Estrogen receptor (ER), a nuclear hormone receptor, plays an important role in development, metabolic homeostasis and reproduction. Two subtypes of ER, ER-alpha and ER-beta, have similar expression patterns with some uniqueness in both types. Endocrine disrupting chemicals (EDCs) and their interactions with steroid hormone receptors like ER causes disruption of normal endocrine function. To identify the compounds that activate ER signaling, an ER beta-UAS-bla GripTite cell line (Life Technologies, Madison, WI, USA) containing a beta-lactamase reporter gene under the control of an UAS response element was used to screen Tox21 10K compound library. The cytotoxicity of the Tox21 compound library against the ER-beta-bla cell line was tested in parallel by measuring the cell viability using CellTiter-Glo assay in the same wells.
Tox21 Assay Protocol Summary:
ER-beta-UAS-bla HEK293T cells were dispensed at 2,000 cells/5 uL of assay medium containing 2% charcoal stripped FBS per well into black wall/clear-bottom 1536-well plates using a Multidrop Combi (ThermoFisher Scientific, Waltham, MA) dispenser. After the assay plates were incubated at a 37C and 5% CO2 for 6 hr, 23 nL of compounds dissolved in DMSO, positive controls or DMSO only was transferred to the assay plate by a Pintool station (Kalypsys, San Diego, CA). The plates were incubated at 37C and 5% CO2 for 16 hr. Then 1 uL of LiveBLAzerTM B/G FRET substrate was added using a BioRAPTR FRD (Flying Reagent Dispenser, Aurora Discovery, San Diego, CA) and then the plates were incubated at room temperature for 2 hours, and fluorescence intensity was measured by an Envision plate reader (PerkinElmer, Shelton, CT). For cell viability readout that measures cytotoxicity, 4 uL/well of CellTiter-Glo reagent was added into the assay plates using a FRD. After 30 min incubation at room temperature, the luminescence intensity in the plates was measured using a ViewLux (PerkinElmer) plate reader.
On the technique in general: qHTS replaces the single test concentration by a dilution series.
Regarding `CNc1ccc(O)cc1`, the Potency is 30.6 µM (active). On to `CCCCC(CC)COP(=O)(O)OCC(CC)CCCC` (stereo not given), for which the Potency was 68.7 µM (active) and 7.7 µM (active).

As to `O=C(Nc1cccc(C(F)(F)F)c1)c1cc(Br)cc(Br)c1O`, the Potency was 24.3 µM (active).

With `CCC(CN)=C(c1ccccc1)c1ccccc1`, the Potency was 21.1 µM (active).

With `CC/C(=C(\c1ccc(O)cc1)c1ccc(OCCN(C)C)cc1)c1ccccc1`, the Potency was 24.4 µM (active). For the molecule `CCc1cc(SCc2sc(-c3ccc(C(F)(F)F)cc3)nc2CN2CCN(c3ccc(OC)cc3)CC2)ccc1OCC(=O)O`, the Potency was 4.33 µM (active).

For `O=C(O)c1cc(O)c2c(c1)C(=O)c1cccc(O)c1C2=O`, the “activity change, negative = cytotoxicity” value is -4.65% (inactive). `CN(C)[C@@H]1C(=O)C(C(N)=O)=C(O)[C@@]2(O)C(=O)C3=C(O)c4c(O)cccc4C[C@H]3C[C@@H]12`: the “activity change, negative = cytotoxicity” value is -10.6% [at 42.5 µM] (inactive). Regarding `CCCCCCCCCCCCc1ccc(O)cc1`, the Potency was 43.3 µM (active). Take `CCCCCCOC(=O)c1ccc(O)cc1`: the Potency was 48.6 µM (active).

For `O=C(NO)C1(NS(=O)(=O)c2ccc(Oc3ccc(F)cc3)cc2)CCOCC1`, the “activity change, negative = cytotoxicity” value was -13.9% (inactive).

As for `OCCN1CCN(CC/C=C2/c3ccccc3Sc3ccc(C(F)(F)F)cc32)CC1`, the Potency was 21.1 µM (active). On the same count and under the same terms, as for `Cc1cc(O)c(C(C)(C)C)cc1C(C)(C)C`, the figure is 54.5 µM (active). In the case of `Cc1cc(N)c(S(=O)(=O)O)cc1Cl`, the “activity change, negative = cytotoxicity” value was 0.0568% (inactive). `CCCCCCCCOc1ccccc1C(=O)Nc1ccc(C(=O)OCC[N+](C)(CC)CC)cc1`: the Potency is 23.7 µM (active). Turning to `CCCCCCCC[P+](CCCCCCCC)(CCCCCCCC)CCCCCCCC`, the Potency is 8.58 µM (active). Turning to `Oc1ccc(C2(c3ccc(O)cc3)CC3CC2C2CCCC32)cc1` (stereo not given), the Potency is 26.2 µM (active). On the same count and under the same terms, with `CCC(C)Nc1ccc(NC(C)CC)cc1` (stereo not given) the figure was 3.93 µM (active).

With `COc1cc(-c2nc(NC(=O)c3cc4cc(C)cc(C)c4n3CC(=O)O)sc2CCC2CCCCC2)c(OC)cc1Cl`, the Potency was 19.9 µM (active).

As to `CNC(=O)c1ccccc1`, the “activity change, negative = cytotoxicity” value is 5.3% (inactive). Turning to `Oc1cccc2cc3cccc(O)c3c(O)c12`, the “activity change, negative = cytotoxicity” value was -15% (inactive).

Consider `CCCCCCC[N+](CC)(CC)CCCCc1ccc(Cl)cc1`, for which the Potency was 9.44 µM (active). `Cc1onc(-c2c(Cl)cccc2Cl)c1C(=O)N[C@@H]1C(=O)N2[C@@H]1SC(C)(C)[C@@H]2C(=O)O`: the “activity change, negative = cytotoxicity” value is 4.46% [at 42.5 µM] (inactive). In the case of `CSc1cnc(C)cn1`, the “activity change, negative = cytotoxicity” value is 7.14% [at 240 µM] (inactive).

`CC(C)(C)CC(C)(C)c1ccc(OCCOCC[N+](C)(C)Cc2ccccc2)cc1`: the Potency is 27.3 µM (active) and 16.8 µM (active). Consider `CS(=O)(=O)CCNCc1ccc(-c2ccc3ncnc(Nc4ccc(OCc5cccc(F)c5)c(Cl)c4)c3c2)o1`, for which the Potency is 13.3 µM (active). Take `Nc1ccc2c3c(cccc13)-c1ccccc1-2`: the Potency was 49.1 µM (active). On the same count and under the same terms, with `O=C1Cc2cc(CCN3CCN(c4nsc5ccccc45)CC3)c(Cl)cc2N1` the figure was 23.7 µM (active); with `CCCCCOc1ccccc1/C(=C\SC)n1ccnc1`, 23.7 µM (active); with `CC1=C(C(=O)OC(C)C)C(c2cccc([N+](=O)[O-])c2)C(C(=O)OC2CN(C(c3ccccc3)c3ccccc3)C2)=C(N)N1` (stereo not given), 29.8 µM (active). On the same count and under the same terms, as for `On1ccccc1=S`, the figure is 0.539 µM (active). For the molecule `CCN(C(=O)c1cc(C)cc(OC[C@H](C)Nc2ccncc2)c1)C(C)C`, the “activity change, negative = cytotoxicity” value was 3.07% [at 42.5 µM] (inactive). As to `CSc1ccc(C(=O)c2[nH]c(=O)[nH]c2C)cc1`, the “activity change, negative = cytotoxicity” value is 0.891% [at 42.5 µM] (inactive).

For `COc1c(C)c2c(c(O)c1C/C=C(\C)CCC(=O)O)C(=O)OC2`, the Potency was 0.133 µM (active). For `CC(C)(C)c1ccc(C(=O)CCCN2CCC(OC(c3ccccc3)c3ccccc3)CC2)cc1`, the Potency was 18.8 µM (active). Regarding `COc1ccc(CN2CCN(C(c3ccc(F)cc3)c3ccc(F)cc3)CC2)c(OC)c1OC`, the Potency is 11.9 µM (active).

For `O=S1(=O)CC(Cl)(Cl)C(Cl)(Cl)C1`, the Potency is 9.69 µM (active). As to `C=C(C)C(=O)OCC(O)COc1ccc(C(C)(C)c2ccc(OCC(O)COC(=O)C(=C)C)cc2)cc1` (stereo not given), the Potency is 61.1 µM (active). In the case of `CCCCCCCC(=O)[O-].CCCCCCCC(=O)[O-].[Zn+2]`, the “activity change, negative = cytotoxicity” value was 1.95% [at 42.5 µM] (inactive). On to `C[C@H]1[C@H]2CC[C@H]3[C@@H]4CC=C5C[C@@H](N(C)C)CC[C@]5(C)[C@H]4CC[C@]23CN1C`, for which the “activity change, negative = cytotoxicity” value was 0.0136% [at 42.5 µM] (inactive).

(Values after PubChem BioAssay (Tox21).)
